Source: PubChem BioAssay
FBPA Giardia inh = Giardia lamblia aldolase inhibition | A8B2U2 | purified Giardia FBPA | Potency, µM (top dose mostly 59.6 µM), inactives show at the highest dose activity, negative = inhibition, most hits filed as inhibitors | actives 0.71% (n = 290,000) | AID 2451; note: potency is the fitted concentration of half-maximal effect; % is set by controls: 0 for no effect and ±100 for the full control effect; nearly all actives have a fitted effect of over 55% in size
Target sequence (A8B2U2 whole entry, looked up): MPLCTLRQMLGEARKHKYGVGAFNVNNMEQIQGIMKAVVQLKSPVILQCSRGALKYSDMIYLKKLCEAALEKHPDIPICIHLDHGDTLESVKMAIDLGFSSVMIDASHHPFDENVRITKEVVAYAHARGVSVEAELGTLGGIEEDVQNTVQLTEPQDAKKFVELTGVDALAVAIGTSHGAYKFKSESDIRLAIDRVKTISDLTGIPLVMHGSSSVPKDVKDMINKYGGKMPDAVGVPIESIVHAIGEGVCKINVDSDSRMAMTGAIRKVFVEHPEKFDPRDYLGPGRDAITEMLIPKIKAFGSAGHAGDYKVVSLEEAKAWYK
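Giardia FBPA (40 nM reagent) was preincubated 10 min at RT with compound (up to 57.5 uM final), then substrate plus GAPDH/TPI/NAD/arsenate coupling system with diaphorase/resazurin was added; resorufin fluorescence (525/598 nm) was read after 20 min.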
LmPK inhibitor = inhibitors of Leishmania mexicana pyruvate kinase | actives 0.37% (n = 290,000) | purified LmPK, Kinase-Glo ATP luminescence, 1 h | Potency, µM (doses to about 57.5 µM), without a hit: at the highest dose activity change, negative = inhibition, most hits filed as inhibitors | Q27686; note: potency is the fitted concentration of half-maximal effect; % is set by controls: 0 for no effect and ±100 for the full control effect
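Kinase-Glo luminescence read after 1 h RT reaction of 0.1 nM LmPK with 0.5 mM PEP and 0.1 mM ADP. Activity scaled between uninhibited and enzyme-free controls.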
Tb PYK inh = inhibitors of Trypanosoma brucei pyruvate kinase. actives 0.12% (n = 410,000). AID 624173. Q57TT1. TbPYK enzyme, Kinase-Glo Plus ATP luminescence, 45 min. Potency, µM (titrated, usually from 76.8 µM), inactives show at the highest dose activity, negative = inhibition, most hits filed as inhibitors; note: potency is the fitted concentration of half-maximal effect; % is set by controls: 0 for no effect and ±100 for the full control effect; nearly all actives have a fitted effect of over 50% in size
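Readout: single end-point luminescence (Kinase-Glo Plus, 10 min). Reaction conditions were TbPYK/substrate plus 130 uM ADP, 45 min at RT, pH 7.2 TEA buffer. No-enzyme wells served as controls, and data were normalized before concentration-response fitting.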
Shiga inhibitor = Shiga toxin inhibition. AID 2315. actives 9.2% (n = 290,000). Vero cells, Shiga toxin protein synthesis inhibition reporter. inhibition, % at 38.7 µM; in the data active = inhibition mostly above about 28%, no sharp cut-off; inactive = mostly below about 43%; note: 0% is about no effect
RE007 growth inh = less growth of the S. pombe RE007 Vpr strain; actives 0.21% (n = 360,000); Potency, µM (doses to about 92.2 µM), without a hit: at the highest dose activity change, negative = less growth, actives largely listed as inhibitors; S. pombe RE007 Vpr strain, BacTiter-Glo ATP luminescence, 24 h; active = well fitted falling curve with a large enough effect; inconclusive = small, poorly fitted or top-dose-only effect; inactive = no such curve, though single readings can be large or run the other way; note: potency is the fitted concentration of half-maximal effect; % is set by controls: 0 for no effect and ±100 for the full control effect; nearly all actives have a fitted effect of over 50% in size
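Fission yeast RE007 carrying one integrated HIV-1 vpr copy, seeded at OD 0.01 in PMG+AL medium with 23 nL pinned compound. Grown 24 h at 30 degrees; viability read by BacTiter-Glo luminescence after 5 min.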
Cycloheximide cs = counter-screen hit for Shiga toxin inhibitors, cycloheximide. max response, %. actives 12% (n = 300,000). cell reporter, cycloheximide protein synthesis inhibition counterscreen; in the data active = max response mostly above about 13%, no sharp cut-off; inactive = mostly below about 14%; note: read at 38.3 µM for the half of the compounds with a filed dose; 0% is about no effect
* marks the source's active call; other numbers are inactive results; [ ] = remark or other dose. This is one part of a sample in which hits are shown more often than they occur. Unless noted, calls come from the whole dose curve; as a rule, active = well fitted curve in the direction sought with a large enough effect; inconclusive = small, poorly fitted or top-dose-only effect, or another doubt; inactive = no such curve, though single readings can be large; an effect the other way counts as inactive or inconclusive.

How did Fc1cccc(Cl)c1CSc1nnc(CNc2ccccc2)o1 do in these assays?
FBPA Giardia inh: -5%; LmPK inhibitor: 6%; Tb PYK inh: -2%; Shiga inhibitor: 20; RE007 growth inh: 10%; Cycloheximide cs: 17*

What do the screens show for `COc1ccccc1-n1cc(-c2ccc([N+](=O)[O-])cc2)[nH]c1=S`?
FBPA Giardia inh: 2%; LmPK inhibitor: -3%; Tb PYK inh: inconclusive; Shiga inhibitor: 20; RE007 growth inh: 28%; Cycloheximide cs: -1

How did CSc1ccccc1NC(=O)COC(=O)c1ccccc1Cc1ccccc1 do in these assays?
FBPA Giardia inh: -1%; LmPK inhibitor: 2%; Tb PYK inh: -6%; Shiga inhibitor: 23; RE007 growth inh: -4%; Cycloheximide cs: 0

How did CN(C)c1ccc(C(=O)N/N=C/c2ccccn2)cc1 do in these assays?
FBPA Giardia inh: 18%; LmPK inhibitor: 0%; Tb PYK inh: -10%; Shiga inhibitor: 75*; RE007 growth inh: -10%; Cycloheximide cs: 58*

What do the screens show for `COc1ccc(-c2cc3ncc(C(C)=O)c(C)n3n2)cc1`?
FBPA Giardia inh: 1%; LmPK inhibitor: -12%; Tb PYK inh: 7%; Shiga inhibitor: 68*; RE007 growth inh: -4%; Cycloheximide cs: 28*

What do the screens show for `O=C(Nc1ccc(SC(F)(F)F)cc1)c1ccccn1`?
FBPA Giardia inh: -7%; LmPK inhibitor: -16%; Tb PYK inh: -5%; Shiga inhibitor: 113*; RE007 growth inh: inconclusive; Cycloheximide cs: 30*

What do the screens show for `Cc1ccc(-c2nc3ccccc3s2)cc1NC(=O)c1cc(-n2cnnc2)ccc1Cl`?
FBPA Giardia inh: 0%; LmPK inhibitor: 0%; Tb PYK inh: 3%; Shiga inhibitor: 85*; RE007 growth inh: 3%; Cycloheximide cs: 38*

How did CC(=O)Nc1ccc(NCc2cccs2)cc1 do in these assays?
FBPA Giardia inh: -9%; LmPK inhibitor: 1%; Tb PYK inh: -1%; Shiga inhibitor: 28; RE007 growth inh: 7%; Cycloheximide cs: 12

What do the screens show for `COc1cc(C(=O)NC(CCSC)C(=O)OCC(=O)C(C)(C)C)cc(OC)c1OC` (stereo not drawn)?
FBPA Giardia inh: 2%; LmPK inhibitor: 0%; Tb PYK inh: 4%; Shiga inhibitor: 53*; RE007 growth inh: -5%; Cycloheximide cs: 30

Results for Oc1c(N=Nc2ccccc2)sc2ccccc12 ?
FBPA Giardia inh: -13%; LmPK inhibitor: inconclusive; Tb PYK inh: -6%; Shiga inhibitor: 61*; RE007 growth inh: inconclusive; Cycloheximide cs: 40*

Results for CNS(=O)(=O)c1cc(Cl)ccc1Sc1ccccc1C(=O)O ?
FBPA Giardia inh: 11%; LmPK inhibitor: 8%; Tb PYK inh: 0%; Shiga inhibitor: -4; RE007 growth inh: 27%; Cycloheximide cs: 1

What do the screens show for `N#Cc1c(-c2ccccc2F)cc(C2CC2)nc1SCC(=O)c1cccs1`?
FBPA Giardia inh: 5%; LmPK inhibitor: -1%; Tb PYK inh: 1%; Shiga inhibitor: -12; RE007 growth inh: -8%; Cycloheximide cs: 13*

What do the screens show for `COc1ccc(-c2cc(=O)oc3cc(OCC(C)=O)ccc23)cc1`?
FBPA Giardia inh: -1%; LmPK inhibitor: -4%; Tb PYK inh: -16%; Shiga inhibitor: 3; RE007 growth inh: 3%; Cycloheximide cs: -2

Results for CCOc1ccc(C2=NNC(c3cccs3)=Nc3ccc(OC)cc32)cc1OCC ?
FBPA Giardia inh: -5%; LmPK inhibitor: 2%; Tb PYK inh: -8%; Shiga inhibitor: 52*; RE007 growth inh: 22%; Cycloheximide cs: 27*

Results for Cc1cccc(-n2c(-c3csc(C)c3C)n[nH]c2=S)c1 ?
FBPA Giardia inh: 1%; LmPK inhibitor: 11µM*; Tb PYK inh: inconclusive; Shiga inhibitor: 18; Cycloheximide cs: 1

What do the screens show for `O=C(Nc1ccc(F)cc1)NC1CCCCC1`?
FBPA Giardia inh: 4%; LmPK inhibitor: -2%; Tb PYK inh: 2%; Shiga inhibitor: 79*; RE007 growth inh: 1%; Cycloheximide cs: 37*

What do the screens show for `C/C(=N\OC(=O)c1ccc(F)cc1)c1nccs1`?
FBPA Giardia inh: 11%; LmPK inhibitor: inconclusive; Tb PYK inh: -14%; Shiga inhibitor: 53; RE007 growth inh: -15%; Cycloheximide cs: 47*

What do the screens show for `CC(C)CSc1nnc(-c2ccccc2)c(-c2ccccc2)n1`?
Tb PYK inh: -1%

Results for CC(=O)c1ccc(NC(=O)CSc2nc(N3CCOCC3)nc(N3CCOCC3)n2)cc1 ?
FBPA Giardia inh: -8%; LmPK inhibitor: -2%; Tb PYK inh: 2%; Shiga inhibitor: 62*; RE007 growth inh: 4%; Cycloheximide cs: 42*

What do the screens show for `COc1ccc2c(C)cc(SCC(=O)Nc3nsc(-c4ccccc4C)n3)nc2c1`?
Tb PYK inh: 1%

What do the screens show for `COc1ccc(CN(C)Cc2c(O)ccc3ccccc23)cc1`?
FBPA Giardia inh: -3%; LmPK inhibitor: 9%; Tb PYK inh: 2%; Shiga inhibitor: 3; RE007 growth inh: -14%; Cycloheximide cs: 9

What do the screens show for `O=C(NCc1cccs1)c1ccc(CSc2nc3ccncc3n2Cc2ccccc2)cc1`?
Tb PYK inh: 0%

How did COc1cccc(OCCCn2cc(/C=C3/C(=N)N4C=C(C)SC4=NC3=O)c3ccccc32)c1 do in these assays?
FBPA Giardia inh: 0%; LmPK inhibitor: 1%; Tb PYK inh: -1%; Shiga inhibitor: 50*; RE007 growth inh: 0%; Cycloheximide cs: 19*

How did c1ccc2ncccc2c1 do in these assays?
Tb PYK inh: 3%; RE007 growth inh: -6%

How did O=C(Nc1cccnc1)c1ccc(Br)s1 do in these assays?
FBPA Giardia inh: -8%; LmPK inhibitor: -5%; Tb PYK inh: -3%; Shiga inhibitor: 105*; RE007 growth inh: -3%; Cycloheximide cs: 31*

How did Cc1ccc2oc(C(=O)N(C)Cc3cnccn3)c(C)c2c1 do in these assays?
FBPA Giardia inh: 3%; LmPK inhibitor: 3%; Tb PYK inh: -1%; Shiga inhibitor: 120*; RE007 growth inh: -5%; Cycloheximide cs: 35*

How did CN(C)CCNc1oc(-c2ccc(COc3ccc(Cl)cc3)o2)nc1C#N do in these assays?
Tb PYK inh: -5%

What do the screens show for `COc1ccccc1NC(=O)C1=C(C)Nc2nc(SCc3ccccc3Cl)nn2C1c1ccccn1` (stereo not drawn)?
Tb PYK inh: 3%

What do the screens show for `CSc1ncc(Cl)c(C(=O)Nc2nnc(SC/C=C/c3ccccc3)s2)n1`?
FBPA Giardia inh: inconclusive; LmPK inhibitor: 1%; Tb PYK inh: -8%; Shiga inhibitor: -1; RE007 growth inh: 3%; Cycloheximide cs: 0

How did N#Cc1nc(-c2cccs2)oc1NCC1CCCO1 (stereo not drawn) do in these assays?
FBPA Giardia inh: 0%; LmPK inhibitor: -1%; Tb PYK inh: -8%; Shiga inhibitor: 11; RE007 growth inh: -3%; Cycloheximide cs: 9.3*

What do the screens show for `C=CCN1C(=O)/C(=C\c2ccc(OC(=O)c3ccco3)c(OC)c2)SC1=S`?
FBPA Giardia inh: -2%; LmPK inhibitor: 0%; Tb PYK inh: -11%; Shiga inhibitor: 41; RE007 growth inh: -6%; Cycloheximide cs: 27*
